The values below come from PubChem BioAssay.

“And” between values parts separate entries of the source, which are not always exact repeats. Identical values can stand only once. The source made the active and inactive calls.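 Rule for the calls, unless noted: active = compounds whose cell count with miR-34 switched on is under 0.7 times the count with it off; inactive = the rest.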

Experiment [1] in a line: sensitizers of A549 cells to miR-34 induction, primary screen, imaging, A549 dox-inducible miR-34, nuclei and caspase counts (AID 1347080). Note: test concentration not given here. To be noted: A549 miR-34 inducible, Hoechst nuclei count, 48 h.
Experiment [2] in a line: survival rescue of mitochondrial mutant cells in low glucose, primary screen, MELAS cybrids, Rieske KO mouse fibroblasts, CellTiter-Glo (AID 1508586;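 active = mean z-score across replicates of 1.96 or higher in either the MELAS or the Rieske mutant cell line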;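 note: test concentration not given here; z relative to plate mean and SD of compound and empty wells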).
Experiment [3] is described as follows: viability rescue of complex I mutant cybrids, primary screen, cell-based, galactose medium, ATP luminescence (AID 1645843;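 active = z-score of at least 1.8 in each of two replicates, scored against plate mean and spread of sample wells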;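 note: positive z means more ATP and so rescue of galactose-driven cybrid death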). Particulars: complex I mutant cybrid cells, 72 h, stronger effect = higher value.
Where [4] appears, read: stronger effect = lower value, cell number ratio, induced over uninduced.
The mark [5] stands for this setting: measured here: relative caspase fold change +Dox/-Dox.
[6] abbreviates: measured here: total cells with miR-34 induction, stronger effect = lower value.
Setting [7] is: measured here: total cells without miR-34 induction.
[8] abbreviates: MELAS cybrid survival, CellTiter-Glo 48 h, stronger effect = higher value.
The mark [9] stands for this setting: Rieske KO mouse fibroblast survival, CellTiter-Glo 72 h.

Regarding `Nc1nc(-c2ccc(O)cc2)cs1`, the fold change was 0.871 (inactive) in experiment [1] (setting [4]) and 0.369 in experiment [1] (setting [5]). Besides, the results for the cell count in experiment [1] (setting [6]) and in experiment [1] (setting [7]) were 7600 and 8730, respectively. Further, the z-score in experiment [2] (setting [8]) is -0.885 (inactive); in experiment [2] (setting [9]), 0.17; in experiment [3] it was 0.145 (inactive).

With `COc1cccc2ncn(Cc3nc4ccccc4o3)c(=O)c12`, the fold change in experiment [1] (setting [4]) was 0.951 (inactive); in experiment [1] (setting [5]), 1.68. Also, the cell count in experiment [1] (setting [6]) was determined as 8290; in experiment [1] (setting [7]), 8720. For the same compound, the results for the z-score in experiment [2] (setting [8]), in experiment [2] (setting [9]) and in experiment [3] were -0.0437 (inactive), -0.268 and -0.545 (inactive), respectively.

Take `Cc1nsc(NC(=O)NCc2ccccc2-n2ccnc2C)n1`: the fold change in experiment [1] (setting [4]) was 0.866 (inactive); in experiment [1] (setting [5]), 1.23. For the same compound, the cell count in experiment [1] (setting [6]) was 9020; in experiment [1] (setting [7]), 10400. The z-score was 0.0398 (inactive) in experiment [2] (setting [8]), -0.281 in experiment [2] (setting [9]) and -0.575 (inactive) in experiment [3].

In the case of `Cc1ccc2c(C(=O)N(C)C(C)C)cc(-c3cnc(C(C)C)nc3)nc2c1`, the values for the fold change in experiment [1] (setting [4]) and in experiment [1] (setting [5]) were 0.942 (inactive) and 1.5, respectively. The cell count in experiment [1] (setting [6]) is 7480; in experiment [1] (setting [7]), 7940. The z-score in experiment [2] (setting [8]) was 0.549 (inactive); in experiment [2] (setting [9]), 0.778; in experiment [3], -0.485 (inactive).

As to `O=C(Cn1nc(Cc2ccccc2)c2ccccc2c1=O)NCCc1ccco1`, the fold change in experiment [1] (setting [4]) is 0.937 (inactive); in experiment [1] (setting [5]) it was 0.881. Besides, the values for the cell count in experiment [1] (setting [6]) and in experiment [1] (setting [7]) were 8560 and 9130, respectively. Also, the values for the z-score in experiment [2] (setting [8]), in experiment [2] (setting [9]) and in experiment [3] were 1.48 (inactive), 0.664 and -0.33 (inactive), respectively.

With `COc1cc(N=C(N)N=C(N)N)cc(OC)c1`, the fold change in experiment [1] (setting [4]) is 0.901 (inactive); in experiment [1] (setting [5]) it was 0.269. Also, the figures for the cell count in experiment [1] (setting [6]) and in experiment [1] (setting [7]) were 8210 and 9120, respectively. For the same compound, the z-score in experiment [2] (setting [8]) was 0.825 (inactive); in experiment [2] (setting [9]) it was -0.341; in experiment [3], 0.61 (inactive).

Turning to `CN(C)CCc1c[nH]c2ccc(CC3COC(=O)N3)cc12` (stereo not given), the fold change in experiment [1] (setting [4]) was 0.908 (inactive) and 0.936 (inactive); in experiment [1] (setting [5]) it was 1.13 and 0.401. Also, the cell count in experiment [1] (setting [6]) is 9680 and 7960; in experiment [1] (setting [7]) it was 10700 and 8510. Moreover, the z-score in experiment [2] (setting [8]) is -0.0653 (inactive); in experiment [2] (setting [9]) it was 0.00529; in experiment [3] it was 0.625 (inactive).

With `Cc1cnc(NCCCn2cccn2)nc1-c1cnn(C)c1`, the fold change in experiment [1] (setting [4]) was 0.862 (inactive); in experiment [1] (setting [5]) it was 1.64. Also, the figures for the cell count in experiment [1] (setting [6]) and in experiment [1] (setting [7]) were 9190 and 10700, respectively. For the same compound, the z-score in experiment [2] (setting [8]) is -0.223 (inactive); in experiment [2] (setting [9]), -0.0144; in experiment [3] it was -0.51 (inactive).

As for `O=C(C=Cc1ccc(O)c(O)c1)NCCc1ccc(O)cc1`, the fold change in experiment [1] (setting [4]) is 0.861 (inactive); in experiment [1] (setting [5]) it was 0.612. For the same compound, the values for the cell count in experiment [1] (setting [6]) and in experiment [1] (setting [7]) were 8240 and 9580, respectively. Further, the z-score in experiment [2] (setting [8]) is -0.586 (inactive); in experiment [2] (setting [9]), -0.131; in experiment [3] it was 0.38 (inactive).

Regarding `O=C(O)c1ccc(O)cc1O`, the fold change in experiment [1] (setting [4]) is 0.891 (inactive); in experiment [1] (setting [5]) it was 0.246. In addition, the cell count in experiment [1] (setting [6]) turned out to be 8740; in experiment [1] (setting [7]) it was 9810. In addition, the z-score in experiment [2] (setting [8]) is -0.11 (inactive); in experiment [2] (setting [9]) it was -0.1; in experiment [3], 0.565 (inactive).

As for `O=C(O)c1cnn(-c2ccccc2)c1`, the fold change in experiment [1] (setting [4]) is 0.883 (inactive); in experiment [1] (setting [5]), 0.82. In addition, the cell count in experiment [1] (setting [6]) was found to be 8690; in experiment [1] (setting [7]), 9840. Besides, the z-score in experiment [2] (setting [8]) was -0.738 (inactive); in experiment [2] (setting [9]) it was 0.631; in experiment [3], 1.16 (inactive).

`CC(=O)NCCc1ccc(S(N)(=O)=O)cc1`: the fold change in experiment [1] (setting [4]) is 0.918 (inactive); in experiment [1] (setting [5]), 0.641. Further, the results for the cell count in experiment [1] (setting [6]) and in experiment [1] (setting [7]) were 7840 and 8540, respectively. Further, the z-score in experiment [2] (setting [8]) is 0.668 (inactive); in experiment [2] (setting [9]), -0.256; in experiment [3], -0.065 (inactive).

On to `O=C(O)CSc1nnc(-c2ccc([N+](=O)[O-])o2)o1`, for which the fold change in experiment [1] (setting [4]) is 0.911 (inactive); in experiment [1] (setting [5]) it was 0.48. The cell count in experiment [1] (setting [6]) was 8530; in experiment [1] (setting [7]), 9370. Besides, the figures for the z-score in experiment [2] (setting [8]), in experiment [2] (setting [9]) and in experiment [3] were -1.16 (inactive), 0.209 and 0.17 (inactive), respectively.

Consider `O=C(c1cccc2nccnc12)N1CCc2[nH]nc(COc3ccccc3)c2C1`, for which the fold change in experiment [1] (setting [4]) is 0.845 (inactive); in experiment [1] (setting [5]), 1.54. The cell count came to 8640 in experiment [1] (setting [6]) and 10200 in experiment [1] (setting [7]). Also, the z-score in experiment [2] (setting [8]) was -0.113 (inactive); in experiment [2] (setting [9]), -0.39; in experiment [3], -0.45 (inactive).

As for `CN1CCC(CN(C)Cc2ccc(-c3nc(-c4ccncc4)cc(=O)[nH]3)cc2)CC1`, the fold change in experiment [1] (setting [4]) was 0.939 (inactive); in experiment [1] (setting [5]) it was 1.26. Besides, the cell count amounted to 9330 in experiment [1] (setting [6]) and 9930 in experiment [1] (setting [7]). Besides, the z-score is 0.0899 (inactive) in experiment [2] (setting [8]), 0.164 in experiment [2] (setting [9]) and -0.495 (inactive) in experiment [3].

Regarding `COc1cc(N(C)CC2COc3ccccc3O2)nc(N)n1` (stereo not given), the figures for the fold change in experiment [1] (setting [4]) and in experiment [1] (setting [5]) were 0.844 (inactive) and 2.02, respectively. For the same compound, the cell count in experiment [1] (setting [6]) was 3500; in experiment [1] (setting [7]), 4140. The z-score in experiment [2] (setting [8]) is 0.477 (inactive); in experiment [2] (setting [9]) it was -0.0472; in experiment [3], -0.58 (inactive).

For the compound `CCc1nc(NC(=O)N(C)CC2Cc3ccccc3O2)nn1C` (stereo not given), the fold change in experiment [1] (setting [4]) is 0.87 (inactive); in experiment [1] (setting [5]), 1.41. Also, the figures for the cell count in experiment [1] (setting [6]) and in experiment [1] (setting [7]) were 9140 and 10500, respectively. Also, the z-score in experiment [2] (setting [8]) was 0.229 (inactive); in experiment [2] (setting [9]), -0.335; in experiment [3] it was -0.515 (inactive).

Regarding `CN1CCC(CN(C)Cc2ccc(-c3nc(-c4cccnc4)cc(=O)[nH]3)cc2)CC1`, the fold change in experiment [1] (setting [4]) is 0.831 (inactive); in experiment [1] (setting [5]), 1.62. Also, the cell count in experiment [1] (setting [6]) is 8360; in experiment [1] (setting [7]) it was 10100. The z-score in experiment [2] (setting [8]) was 0.139 (inactive); in experiment [2] (setting [9]), 0.0765; in experiment [3], -0.51 (inactive).

For `O=C(O)C=Cc1ccccc1O`, the fold change in experiment [1] (setting [4]) is 0.911 (inactive); in experiment [1] (setting [5]), 0.83. Besides, the values for the cell count in experiment [1] (setting [6]) and in experiment [1] (setting [7]) were 8740 and 9590, respectively. In addition, the z-score in experiment [2] (setting [8]) was 0.0698 (inactive); in experiment [2] (setting [9]) it was 0.0548; in experiment [3], 0.245 (inactive).

Turning to `CCc1noc(Cn2cnc3sc4c(c3c2=O)CCC(C)C4)n1` (stereo not given), the fold change is 0.911 (inactive) in experiment [1] (setting [4]) and 1.55 in experiment [1] (setting [5]). In addition, the results for the cell count in experiment [1] (setting [6]) and in experiment [1] (setting [7]) were 8510 and 9340, respectively. Further, the z-score in experiment [2] (setting [8]) is 0.0666 (inactive); in experiment [2] (setting [9]), 0.0902; in experiment [3], -0.515 (inactive).
